According to PubChem BioAssay (NCI):
Compounds without any hit were thinned out: in the full panel of roughly 79,000, 15% have a hit. Unmarked numbers belong to inactive results. Calls of active or inactive are those of the source. No stated cut-off is given here; in the data, active means growth inhibition above about 70%; inactive means the rest.

Key:
[1] = NCI Yeast Anticancer Drug Screen. Data for the rad50 strain (AID 155);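 further: 0% = growth of vehicle-only cultures of the same strain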; details: S. cerevisiae rad50 strain growth inhibition; at 50.0 µM; stronger effect = higher value
Procedure, shortened: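 Compounds were tested on a yeast strain with an engineered DNA damage repair alteration; the reported value is growth inhibition normalised to vehicle treatment.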

[2] = NCI Yeast Anticancer Drug Screen. Data for the mec2-1 strain (AID 157); details: S. cerevisiae mec2-1 strain, at 50.0 µM, stronger effect = higher value
Procedure, shortened: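 Growth inhibition is read against vehicle-treated controls after compound exposure of the mec2-1 yeast strain, which is defective in DNA damage repair or cell cycle control.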

[3] = NCI Yeast Anticancer Drug Screen. Data for the sgs1 mgt1 strain (AID 161);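 further: 0% = growth of cultures given vehicle only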; details: S. cerevisiae sgs1 mgt1 strain, at 50.0 µM, stronger effect = higher value
Procedure, shortened: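 Growth of a repair-deficient yeast mutant was monitored after compound treatment and expressed as inhibition relative to vehicle-treated cultures.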

[4] = NCI Yeast Anticancer Drug Screen. Data for the cln2 rad14 strain (AID 165);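 further: 0% = growth equal to vehicle treated cultures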; details: S. cerevisiae cln2 rad14 strain, at 50.0 µM, stronger effect = higher value
Procedure, shortened: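 Growth inhibition, relative to vehicle-treated controls, is the read-out. The test organism is a yeast strain with defined genetic alterations, cln2 rad14.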

[5] = NCI Yeast Anticancer Drug Screen. Data for the bub3 strain (AID 167); details: S. cerevisiae bub3 mutant strain, at 50.0 µM, stronger effect = higher value
Procedure, shortened: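 Growth of a checkpoint-deficient yeast mutant is measured after compound exposure. Values represent inhibition relative to vehicle.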

[6] = NCI Yeast Anticancer Drug Screen. Data for the mlh1 rad18 strain (AID 175); details: S. cerevisiae mlh1 rad18 strain growth inhibition; at 50.0 µM; stronger effect = higher value
Procedure, shortened: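 Cells of a genetically altered yeast strain, deficient in DNA damage repair, were treated with compound. Their growth was then compared with that of vehicle-treated cultures to give inhibition.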

Row | SMILES | growth inhibition [1] | growth inhibition [2] | growth inhibition [3] | growth inhibition [4] | growth inhibition [5] | growth inhibition [6]
1 | CC(=O)c1ccc(N2C(=O)CC(NC3CCCCC3)C2=O)cc1 (configuration not stated) | -7.4% | 7.1% | 9.45% | -2.15% | 1.65% | -17.4%
2 | O=C(O)c1nccc2c([N+](=O)[O-])cccc12 | -2.4% | 6.4% | 16.6% | -13.5% | -4.4% | -12.9%
3 | N[N+]1(CCS(N)(=O)=O)CCOCC1 | -1.95% | -12.6% | -0.9% | -31.2% | -8.3% | 13.5%
4 | CCCCC(=O)Nc1ccc(S(=O)(=O)O)c(N=NC2C(=O)N(c3ccccc3)N=C2C)c1 (configuration not stated) | 27.1% | -10.6% | 5.6% | -13% | -3% | 15%
5 | CC1=NN(C)C(=O)C1 | 1.45% | 3.3% | 1.9% | -0.4% | -3.05% | 9.25%
6 | Cc1ccc(NC(=O)C(=O)C2NC(=S)NC2=O)c([N+](=O)[O-])c1 (configuration not stated) | 8.35% | 3.25% | 17.8% | 20.1% | 5.6% | 8.55%
7 | C=C(CC(=O)OCC)C(=O)OCC | 15.4% | 4.6% | 18.4% | 1.95% | 1.25% | 13.8%
8 | CSc1nnn(C(C)(C)C)n1 | 5.35% | 6% | -3.5% | -15.9% | -8.75% | 8.8%
9 | c1ccc(CNCCN(Cc2ccccc2)Cc2ccccc2)cc1 | 31.6% | -1.8% | 36.4% | -11.8% | 30.4% | 25.7%
10 | O=C1CSC(c2cccnc2)N1CCN1C(=O)CSC1c1cccnc1 (configuration not stated) | 3.75% | 4.15% | -11.5% | -2.4% | -1.6% | 19.4%
11 | CCOc1ccc(/C=C2\C=Nc3ccccc32)cc1 | -3.75% | -10.8% | 3.2% | 6.7% | 16.1% | -5.4%
12 | NC(=O)C1=CCCC1 | 6% | -0.1% | 0.5% | 10.2% | 12.8% | -3.3%
13 | CCCCSC1=NCCN1 | 14.8% | 9.15% | -3.9% | 5.5% | 5.25% | 10.5%
14 | CC(C)=CC1C[C@H](C2CC=C3C2(C)CCC2[C@@]3(C)C(=O)CC3[C@]2(C)C=CC(=O)[C@]3(C)CO)CO1 (some centres not stated) | 77.8% (active) | 78.9% (active) | 81.8% (active) | 78% (active) | 81.7% (active) | 86.2% (active)
15 | CN(C)CCSc1n[nH]c(=O)[nH]c1=O | 2.4% | -6.35% | -7.35% | -23.4% | -16.1% | -3.45%
16 | Cc1c(Cl)cccc1NC(=O)C(=O)C(C(=O)c1ccccc1-c1ccccc1)C1OC(=O)c2ccccc21 (configuration not stated) | -31.9% | -44.5% | -14.3% | -41.8% | 11.9% | -23%
17 | C[N+]1=C(/C=C/Nc2ccc(Cl)cc2)C(C)(C)c2ccccc21 | -2.35% | 6.2% | -10.4% | -2.55% | -1.8% | 9.5%
18 | CC[CH2][Sn]([CH2]CC)([O]C(=O)Cc1ccc(F)cc1)[O][Sn]([CH2]CC)([CH2]CC)[O]C(=O)Cc1ccc(F)cc1 | 90.2% (active) | 89.4% (active) | 87.8% (active) | 82.8% (active) | 89.1% (active) | 83.6% (active)
19 | CCCCc1c2cnccc2c(CCCC)c2c1[nH]c1ccccc12 | 88.8% (active) | 90.3% (active) | 91.8% (active) | 81.9% (active) | 89.2% (active) | 88.2% (active)
20 | CCCC1CN2CCc3cc(OC)c(OC)cc3C2CC1=O (configuration not stated) | 4.6% | 23.6% | 41.1% | 12.4% | 41.1% | 39.8%
21 | Cc1n(CC(=O)c2ccccc2)nc2sc(N)n[n+]12 | -50% | -23.9% | -68% | -18.2% | -14.8% | -20.9%

Row | SMILES | growth inhibition [1] | growth inhibition [2] | growth inhibition [3] | growth inhibition [4] | growth inhibition [5] | growth inhibition [6]
22 | O=C(O)C(Cc1c[nH]c2ccccc12)N1C(=O)c2ccccc2C1=O (configuration not stated) | 18.5% | 26.6% | -8.15% | -12.3% | -2.5% | 28.6%
23 | CCOC(COc1ccc2ccccc2c1)OCC | -18.6% | 0.5% | 0.55% | -55.7% | 6.9% | -10.1%
24 | Nc1ccc(S(=O)(=O)c2cnc(N)s2)cc1 | -4% | 4.25% | 27.8% | -3.25% | -11.2% | 11.4%
25 | O=C(O)CCc1ccccc1-c1ccccc1C(=O)O | 4% | 1.45% | -2.45% | 8.8% | 0.35% | 31.4%
26 | C=C(Cl)C(Cl)(CBr)CCC(Br)C(C)(C)Cl (configuration not stated) | 20.6% | 41% | 51.5% | 22.4% | 42.6% | -22.8%
27 | CCCCOC(=O)/C(CC(=O)C=C(C)C)=N\NS(=O)(=O)c1ccc(C)cc1 | 1.75% | -14.1% | -10.5% | 5.3% | -8.5% | -5.75%
28 | O=[N+]([O-])c1ccc(-c2nc3ccncc3[nH]2)cc1 | -22.6% | -7.4% | -15.2% | -21.6% | -6.85% | -12.6%
29 | CC(=O)NC1C(OCC(=O)NCCNc2ccc([N+](=O)[O-])c3[nH]c4ccccc4c(=O)c23)C(O)C(CO)OC1(C)OCc1ccccc1 (configuration not stated) | -3.9% | -39.9% | -25.6% | 8.65% | -18.4% | -3.4%
30 | COc1ccc(-c2cc(C(=O)O)c3cccc(C)c3n2)cc1 | 35.6% | -1.7% | 35% | 36.1% | 23.8% | 47.1%
31 | COC(=O)Cc1ccccn1 | 0.4% | -18.9% | 1.4% | 14.5% | -21.5% | 22.4%
32 | Cn1cc(C(=O)C2CCCCC2)ccc1=O | -4.6% | -11.8% | -2.6% | 15.9% | -14.2% | -19.3%
33 | CC(C)C1SCC(=O)N1c1nncs1 (configuration not stated) | -2.55% | 22.4% | 9.15% | -27.8% | -0.9% | 5%
34 | CC1N=C(SCC(=O)c2ccc(Cl)cc2)N2C(C)N=C(SCC(=O)c3ccc(Cl)cc3)N12 (configuration not stated) | -0.65% | -17.1% | -20.6% | 0.5% | -6.85% | 10.2%
35 | O=C1Cn2c(c3c(nc2=O)CCCC3)N1 | -31.1% | -7.3% | -10.3% | -13.7% | -7.95% | 2.1%
36 | N#C/C(=C(/Cc1ccc(F)cc1)NP(=O)(c1ccccc1)c1ccccc1)c1ccc(F)cc1 | 10.9% | -3.7% | -10.4% | 0.8% | 2.6% | -2.35%
37 | CCOC(CO)OCC | 28.9% | -0.25% | -3.4% | 8.95% | 13.6% | -8%
38 | COc1ccc(NC(C)=O)c(O)c1C | -0.6% | 2.15% | -17% | -25.4% | -3.7% | -12.7%
39 | NC(=O)c1ccc(NC=O)cc1 | -10.3% | 22.2% | -18.9% | 25.1% | -18.1% | -18.9%
40 | CCC(=C(c1ccc(OCc2ccccc2)cc1)c1ccc(OCc2ccccc2)cc1)c1ccc(OC)cc1 | 14.7% | -24.2% | 9.45% | -0.3% | -20.8% | -14.3%
41 | COc1cc2c(cc1OC)C(c1ccccc1)ON(C)CC2 (configuration not stated) | -4.15% | -1.7% | -3.35% | -13.4% | 1.45% | 1.35%
42 | O=C(O)c1ccccc1Nc1nc2ccccc2o1 | -1.85% | 2.15% | -7.05% | -26.6% | 15.2% | 0.25%
